# Results from the supplement of paper PMC6555819.
# Experiments:
# Experiment in all cases: PBM binding z-score (relative to random genomic background probes); higher = stronger binding; sequences stand for … in GC…GCGATTGACAGCGTAGAATGAAGG
# [1] = system: FXR:RXRa (NR concentration 270 nM, RXRa partner concentration 90 nM)
# How it was run: (§1)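 Antibodies against each partner of ligand-free nuclear receptor dimers (one per run) detected binding on custom Agilent 4×180K protein-binding microarrays after 1 h incubation. The double-stranded probes had 34-nt variable regions carrying direct-repeat seeds, single-nucleotide variants, half-site ablations and random human genomic background sequences. Binding z-scores, from regression-normalized fluorescence, use the random background probes as reference.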
# [2] = system: LXRa:RXRa (NR concentration 270 nM, RXRa partner concentration 90 nM)
# How it was run: as §1
# [3] = system: LXRa homodimer (NR concentration 270 nM)
# How it was run: as §1
# [4] = system: LXRb:RXRa (NR concentration 270 nM, RXRa partner concentration 90 nM)
# How it was run: as §1
# [5] = system: LXRb homodimer (NR concentration 270 nM)
# How it was run: as §1
# [6] = system: PPARa:RXRa (NR concentration 270 nM, RXRa partner concentration 90 nM)
# How it was run: as §1
# [7] = system: PPARg:RXRa (NR concentration 180 nM, RXRa partner concentration 90 nM)
# How it was run: as §1
# [8] = system: PPARg:RXRa 270nM:90nM, anti-RXR (NR concentration 270 nM, RXRa partner concentration 90 nM)
# How it was run: as §1
# [9] = system: PPARg:RXRa 30nM:10nM, anti-RXR (NR concentration 30 nM, RXRa partner concentration 10 nM)
# How it was run: as §1
# [10] = system: PPARg:RXRa 90nM:30nM, anti-RXR (NR concentration 90 nM, RXRa partner concentration 30 nM)
# How it was run: as §1
# [11] = system: PPARg:RXRa DBDmut IVT, anti-RXR (DBD mutation: RXRa K156A/R161A, NR concentration 270 nM, RXRa partner concentration 90 nM)
# How it was run: as §1
# [12] = system: PPARg:RXRa IVT, anti-PPARg (NR concentration 270 nM, RXRa partner concentration 90 nM)
# How it was run: as §1
# [13] = system: PPARg DBDmut:RXRa IVT, anti-PPARg (DBD mutation: PPARg1 K132A/R137A, NR concentration 270 nM, RXRa partner concentration 90 nM)
# How it was run: as §1
# [14] = system: PPARg DBDmut IVT, anti-PPARg (DBD mutation: PPARg1 K132A/R137A, NR concentration 270 nM)
# How it was run: as §1
# [15] = system: PPARg homodimer (NR concentration 180 nM)
# How it was run: as §1
# [16] = system: PXR:RXRa (NR concentration 270 nM, RXRa partner concentration 90 nM)
# How it was run: as §1
# [17] = system: PXR homodimer (NR concentration 270 nM)
# How it was run: as §1
# [18] = system: RARa:RXR (NR concentration 270 nM, RXRa partner concentration 90 nM)
# How it was run: as §1
# [19] = system: RARa homodimer (NR concentration 270 nM)
# How it was run: as §1
# [20] = system: RARb:RXRa (NR concentration 270 nM, RXRa partner concentration 90 nM)
# How it was run: as §1
Sequence,PBM binding z-score [1],PBM binding z-score [2],PBM binding z-score [3],PBM binding z-score [4],PBM binding z-score [5],PBM binding z-score [6],PBM binding z-score [7],PBM binding z-score [8],PBM binding z-score [9],PBM binding z-score [10],PBM binding z-score [11],PBM binding z-score [12],PBM binding z-score [13],PBM binding z-score [14],PBM binding z-score [15],PBM binding z-score [16],PBM binding z-score [17],PBM binding z-score [18],PBM binding z-score [19],PBM binding z-score [20]
TCATATAGGTAAAGGTGAAATTCGAACGATATGA,0.843,1.08,-0.192,1.14,0.15,3.13,4.11,4.26,4.22,4.3,3.77,3.94,1.35,1.08,0.745,0.895,0.378,1.54,0.597,1.77
ATCTCTAGGTAACCAAGTTCTGTGAATGCCGAAC,0.602,0.255,0.186,0.427,0.457,0.701,0.399,0.795,0.343,0.427,3.07,2.82,0.454,0.664,0.688,0.262,0.109,0.329,0.574,0.423
CGAACTAGGTCATTGAGAGGACAGTGAATAGTAA,3.94,2.78,0.422,1.87,-0.333,4.37,7.29,5.99,3.89,5.45,7.95,7.8,1.23,0.676,2.27,2.36,0.174,3.08,-0.238,3.74
CCTATTAGTTGACCATAAGCGCAACCGAAGCTCG,0.497,0.827,0.899,1.04,1.41,0.528,0.326,0.456,0.0964,0.123,0.822,0.118,1.15,0.388,2.28,0.436,1.11,0.706,2.45,0.701
TCAGACAGGTGAAGGTAAGTCAGGTACGCAGTCG,0.571,0.454,-0.273,0.356,-0.365,0.993,0.552,2.03,4.06,2.93,2.4,1.07,-0.136,-0.843,1.02,0.265,0.282,0.741,0.234,1.08
TCTGCTAGGTCAGTCGGTCAGCTAACGAGCTGCC,1.18,0.763,-0.313,0.432,0.0608,1.92,1.25,2.34,1.11,1.44,3.05,3.83,-0.327,-0.109,0.456,-0.00116,-1.21,0.436,-1.08,3.6
CAAACTAGGTCACGAAAGGCCAAAGTCGAATGAC,5.15,6.02,1.03,4.03,0.629,5.58,9.27,7.42,5.71,7.41,8.35,9.09,5.28,3.96,2.99,4.77,0.402,3.68,0.983,4.56
ATCGAAAGGTCGAAGGTGATTATACCCACCCGAA,4.31,3.69,0.425,2.92,0.626,4.48,4.21,4.47,2.33,3.99,0.155,2,1.25,0.935,1.86,2.89,0.393,4.03,0.957,3.5
CCTACAGGGCCATTCAGAGGTCATTGATCATATG,3.14,4.65,6.45,3.82,0.447,3.5,0.853,1.79,0.168,0.721,0.235,0.996,-0.322,-0.38,1.96,5.17,2.91,5.04,0.639,3.47
TCGAGTAGATTAGGGGCATTCAGAATGGCGTCGA,-0.41,-0.292,-0.833,0.457,-0.772,0.269,-0.0813,0.334,0.917,0.699,0.671,-0.44,-1.09,-1.25,-0.958,0.158,-0.306,-0.0495,-1.16,0.182
TCGAGTAGGTTAGGGGGATTCAGAATGGCGTCGA,0.594,0.704,0.047,2.05,5.63,1.63,1.42,3.21,2.01,2.69,2.93,3.21,2.69,5.71,1.41,1.2,0.466,0.482,0.665,1.19
CCTACTGGGCCAAAAAGGTCATAGATGCCGATAA,3.54,4.14,2.44,4.1,-0.00458,5.14,3.89,4.29,1.84,3.55,3.18,4.3,0.551,-0.44,3.27,4.51,1.73,5.33,1.49,3.98
TCATATAGGTAAAGGTAAAAGTCGAACGATATGA,0.715,1.06,-0.299,0.926,-0.151,2.1,2.75,3.46,4.13,3.8,3.98,3.36,1.85,1.27,0.454,0.53,0.308,0.709,1.3,0.845
TTACCAAGGTGAAGATCGTTGATCCCTCTGTAGA,0.339,0.08,-0.422,0.141,-0.815,1.14,0.457,0.958,0.156,0.575,1.37,1.92,0.401,0.0725,0.177,0.123,-0.895,0.533,-0.66,1.26
